The list is not random: actives were taken first. Their share in the collection is about 2.3%.
M1 PAM – potentiates human M1 receptor response to acetylcholine | P11229 | CHO-K1 hM1, Fluo-8 calcium fluorescence, ACh EC20; 0% = ACh EC20, 100% = maximal ACh | activation, % at 3 µM | actives 0.088% (n = 360,000) | AID 588819; in the data active = activation above about 19%, passing the limit was not always enough
Target sequence (P11229 whole entry, looked up): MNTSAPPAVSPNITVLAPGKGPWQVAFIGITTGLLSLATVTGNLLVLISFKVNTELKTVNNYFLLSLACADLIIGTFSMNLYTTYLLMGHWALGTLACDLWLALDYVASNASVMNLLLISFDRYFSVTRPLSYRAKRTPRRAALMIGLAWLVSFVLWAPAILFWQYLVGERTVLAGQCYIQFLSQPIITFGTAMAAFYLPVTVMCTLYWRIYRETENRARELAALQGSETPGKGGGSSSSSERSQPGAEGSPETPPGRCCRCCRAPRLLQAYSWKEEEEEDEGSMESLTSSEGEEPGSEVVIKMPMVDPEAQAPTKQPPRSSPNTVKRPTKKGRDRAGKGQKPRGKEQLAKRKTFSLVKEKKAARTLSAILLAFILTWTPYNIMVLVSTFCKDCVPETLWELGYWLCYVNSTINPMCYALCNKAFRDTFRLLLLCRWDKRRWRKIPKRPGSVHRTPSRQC
CHO-K1 Ca antag – counter-screen for M1 antagonists: effect in parental CHO-K1 cells | ATP-induced calcium, Fluo-8 fluorescence | inhibition, % at 3 µM | actives 0.6% (n = 360,000) | AID 602250;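 active = inhibition above a per-plate cutoff, the plate's mean sample inhibition plus 3 SD, cut at about 24% in these data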;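 note: 0% = DMSO plus EC80 ATP and 100% = DMSO alone without ATP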
CHO-K1 Ca ag – counter-screen for M1 agonists: effect in parental CHO-K1 cells | Fluo-8 calcium fluorescence; scaled to maximal ATP response, vehicle zero | AID 602248 | activation, % at 3 µM | actives 0.48% (n = 360,000); in the data active = activation above about 15%;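 note: untransfected CHO-K1 host cells lacking M1 receptor as counterscreen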
M1 PAM parental – nonselective activator or artifact in parental CHO-K1 calcium assay; ATP EC20, Fluo-8 calcium fluorescence; 0% at ATP EC20, 100% at ATP max; activation, % at 3 µM; actives 0.02% (n = 360,000); AID 602247;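 active = activation above the run cutoff, the mean activation of all test compounds plus 3 SD, cut at about 40% in these data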;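 note: peak over basal fluorescence ratio in a 140 s read after ATP addition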
M1 antag – human CHRM1 antagonism; CHO-K1 hM1, Fluo-8 calcium fluorescence, ACh EC80 antagonist; inhibition, % at 3 µM; actives 1.3% (n = 360,000);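 active = percent inhibition above its own plate's cutoff, namely the mean of that plate's compound wells plus 3 SD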;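 note: peak over basal fluorescence ratio during 140 s after agonist addition; 0% = ACh EC80 plus DMSO and 100% = DMSO alone without agonist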
CHRM1 agonist – agonists of human M1 muscarinic receptor; CHO-K1 hM1, Fluo-8 calcium fluorescence, agonist mode; 0% DMSO, 100% acetylcholine EC100; activation, % at 3 µM; actives 0.33% (n = 360,000); AID 588814;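 active = activation above the run's mean compound activation plus 3 SD, cut at about 16% in these data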;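 note: peak over basal fluorescence ratio within a 140 s kinetic read after compound addition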
* hit, by the source's call; . = no result given.

SMILES | M1 PAM | CHO-K1 Ca antag | CHO-K1 Ca ag | M1 PAM parental | M1 antag | CHRM1 agonist
O=C(C1CCCN(S(=O)(=O)c2cccs2)C1)N1CCc2ccccc2C1 (stereo not drawn) | 3.9 | -12.6 | 2.2 | 17.6 | -24.7 | -0.1
CC[C@H](C)Cc1cn([C@@H](CCCCNC(=O)OC(C)(C)C)C(=O)NCCCCCCCCCCC(=O)N2CCN(C(=O)OC(C)(C)C)CC2)nn1 | -28.2 | -0.9 | 5.4 | -6.1 | 47.8* | -2.3
CC1(C)N=C(SCC(=O)Nc2ccc(Cl)cc2Cl)C(c2ccccc2)=N1 | 0.2 | -5.6 | 0.3 | 2.9 | -3.8 | -2.5
c1ccc(CCCNc2ncnc3nc[nH]c23)cc1 | -5.3 | -2.0 | 7.7 | 16.1 | 1.9 | 20.5*
O=C(COC(=O)/C=C/c1ccccc1[N+](=O)[O-])NCC(F)(F)F | 6.5 | 10.0 | 0.3 | -15.8 | -4.1 | -2.8
c1ccc(CNc2nc(NCc3cccs3)nc3ccsc23)cc1 | -21.2 | 13.8 | 15.7* | 10.6 | 25.3 | 14.4
COc1ccc(CCNC(=O)c2ccc(CS(=O)(=O)c3ccc(Cl)cc3)o2)cc1OC | -25.0 | -0.4 | 16.8* | -3.9 | 30.1* | 4.3
C[C@H](NC(=O)N1CCn2c1nc1ccccc12)C(=O)NCc1ccccc1 | 0.3 | -5.8 | -0.6 | 1.6 | -4.7 | -4.4
COC(=O)c1ccc(NC(=O)C[n+]2ccccc2)cc1 | -13.0 | -5.3 | 0.9 | 8.8 | 13.2 | -9.5
O=C(/C(=C/c1ccc(Cl)cc1)c1nc2ccccc2[nH]1)c1ccccc1 | -21.3 | -11.2 | 1.1 | 16.4 | 93.5* | -0.4
Clc1ccc(-c2ccc(-c3nn4c(-c5ccco5)nnc4s3)o2)cc1 | 7.8 | -29.6 | 0.0 | 9.5 | -2.3 | -1.8
CN(Cc1ccccc1C(F)(F)F)C(=O)C1CCC(=O)N(CC2CCCCC2)C1 (stereo not drawn) | 4.6 | -14.8 | 1.8 | 13.9 | -8.5 | -0.9
CC1(C)[C@H]2CC=C(CN3CCC(N4CCC(C(=O)N5CCCC5)CC4)CC3)[C@@H]1C2 | -25.6 | 5.6 | 0.6 | -20.3 | 61.9* | -8.2
Nc1nc2cc(Cl)ccc2cc1C(=O)NCCCc1ccccc1 | . | 9.2 | 11.8 | -3.5 | . | .
CN1C(=S)N(c2cccnc2)C(=O)/C1=C\c1ccc(N(C)C)cc1 | -19.6 | 12.4 | 21.0* | 4.1 | 44.2* | 39.4*
Oc1ccccc1-c1nnc(COc2ccc(Cl)cc2Cl)o1 | 2.6 | 43.7* | -1.1 | -13.8 | -7.2 | -0.1
COC(=O)/C=C1\N/C(=N\c2nc(C)cc(C)n2)N(c2ccc(C)c(C)c2)C1=O | 10.0 | -14.7 | 0.6 | 21.4 | -6.8 | -5.3
COc1cc2c(=O)n(CC3CCCO3)c(=O)n(CC(=O)Nc3ccccc3)c2cc1OC (stereo not drawn) | -5.7 | 10.8 | -0.1 | -8.1 | 9.9 | -4.8
Cc1ccc2c(=O)c(CN3CCCCCC3)c(C)[nH]c2c1C | -21.4 | 1.7 | 0.3 | -21.1 | 72.0* | -10.7
COc1cccc(CC(NC(C)=O)C(=O)NC2CCN(C(=O)c3ccc(Cl)cc3)CC2)c1OC (stereo not drawn) | 29.5* | 2.6 | 0.6 | 26.5 | -22.3 | 1.0
Cc1ccc(S(=O)(=O)c2nnn3c2nc(NC2CCN(Cc4ccccc4)CC2)c2ccccc23)cc1C | -23.2 | 8.2 | 0.3 | -1.4 | 74.8* | -6.1
O=C(CCN1C(=O)/C(=C/C=C/c2ccccc2)SC1=S)Nc1nccs1 | 9.1 | 25.8* | -0.9 | -5.9 | -4.9 | 2.7
CC1(C)CC(=O)C=C(Nc2ccc(O)c(C(=O)O)c2)C1 | 29.6* | 14.2 | -0.4 | 5.7 | -37.9 | 2.2
CCOC(=O)C1CCN(C(=O)COc2ccc(Cl)cc2C)CC1 | 5.0 | -10.6 | 1.2 | 16.2 | -7.0 | -3.6
COc1ccccc1NC(=O)c1cc2cc(Br)ccc2cc1O | -15.9 | 28.6* | 15.3* | -9.2 | 31.6 | -2.8
CC(C)CCCN1C(N(C)C)=NC[C@@H]1Cc1ccccc1 | 0.9 | -10.5 | 0.5 | 10.7 | 0.2 | -10.9

Compound activity: PubChem, The Scripps Research Institute Molecular Screening Center
